Measurements as given in PubChem BioAssay AID504332 (National Center for Advancing Translational Sciences (NCATS), 2011).
Among all 350,000 compounds or so, about 31,000 (8.9%) were called active. Inconclusive results (about 15%) are left out. The call rests on the fitted dose curve; in most records, active means well fitted inhibition curve with a large enough effect; inconclusive means small, poorly fitted or top-dose-only effect; inactive means no such curve, though single readings can be large or run the other way. For the sample, actives were picked, then their nearest neighbours and some compounds at random.

target: Histone-lysine N-methyltransferase EHMT2 (Homo sapiens) (UniProt Q96KQ7); experiment: qHTS Assay for Inhibitors of Histone Lysine Methyltransferase G9a; settings: G9a H3K9 monomethylation, AlphaScreen, 2 h; series mostly up to 59 µM; activity, negative = inhibition: at the top concentration; further: nearly all actives have a fitted effect of over 75% in size
Sequence (Q96KQ7 913-1193 limits assumed): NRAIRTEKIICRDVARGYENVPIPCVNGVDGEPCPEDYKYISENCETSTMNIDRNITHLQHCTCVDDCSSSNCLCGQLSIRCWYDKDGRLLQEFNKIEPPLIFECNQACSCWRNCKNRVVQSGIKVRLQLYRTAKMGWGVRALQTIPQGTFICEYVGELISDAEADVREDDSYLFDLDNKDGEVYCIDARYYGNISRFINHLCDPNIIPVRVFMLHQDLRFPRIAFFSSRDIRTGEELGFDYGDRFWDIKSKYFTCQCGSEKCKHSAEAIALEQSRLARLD
Summary of the method: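 Enzyme 20 nM + cpd, 15 min RT; add b-H3K9 pep 500 nM / SAM 20 uM; 2 h RT; anti-H3K9me1 Ab 0.5 ug/mL + SA donor / anti-rabbit acceptor beads 20 ug/mL each, 10 min; AlphaScreen read.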
On the % scale 0 is the no-effect control and ±100 the full control effect; potency means the concentration at half of the fitted maximal effect.

activity, negative = inhibition, inactive:
Cc1ccc(CCNC(=O)c2ccc3c(c2)N(Cc2cc(C)ccc2C)C(=O)c2ccccc2S3=O)cc1 (centres undefined) -23.3%
Cc1ccccc1CN1CCC(CNC(=O)c2cc3ccc4cccnc4c3[nH]2)CC1 -2.49%
CCOc1ccc2[nH]c(=O)c(C(c3nnnn3CCOC)N3CCOCC3)cc2c1 (centres undefined) 8.47% [at 2.33 µM]
c1cnc(Nc2nc(-c3ccc4ccccc4c3)cs2)nc1 27.1% [at 12.7 µM]
O=C(Cc1cccs1)Nc1cccc(-c2nc3ccccc3[nH]2)c1 -2.95%
COc1ccc2[nH]c(=O)c(-c3noc(-c4ccc(F)cc4)n3)cc2c1 -36.9% [at 12.7 µM]
COc1ccc2c(-c3ccccc3)cc(SCC(=O)N(C)C3CCS(=O)(=O)C3)nc2c1 (centres undefined) -40.4%
N#Cc1ccc(C(c2nnnn2CCc2ccccc2)N2CCCCCC2)cc1 (centres undefined) -8.23%
Cc1ccc(OCc2nc3ccccc3n2C)cc1 4.42% [at 0.501 µM]
COC(=O)[C@]1(C)CCC[C@@]2(C)C3CC[C@]4(OC(C)=O)C[C@@]3(CCC21)CC4=NO (some centres undefined) 3.11% [at 0.501 µM]
CC(C#N)(NC(=O)CN1CCN(S(=O)(=O)c2cc(C(F)(F)F)ccc2Cl)CC1)C1CC1 (centres undefined) -20.4% [at 102 µM]
CC(OC(=O)c1cc2ccccc2o1)C(=O)Nc1ccc(N2CCOCC2)cc1 (centres undefined) -43.1% [at 12.7 µM]
CCOc1ccc(NC(=O)Cn2cc(C(=O)c3ccc(C)cc3)c(=O)c3cc4c(cc32)OCCO4)cc1 14.7%
COc1ccccc1Nc1nnc(SC(C)C(=O)NC2CC2)s1 (centres undefined) -13.1% [at 12.7 µM]
COc1cc(C2C(C(=O)c3ccco3)=C(O)C(=O)N2c2cc(C)on2)ccc1OCc1ccccc1 (centres undefined) -10.4% [at 102 µM]
COc1cc(Cl)c(C)cc1NC(=O)CCc1nc2cccnc2n1Cc1cccs1 -19.7%
Cc1ccc(NC(=O)C2CC2c2ccccc2)cc1 (centres undefined) 18.3% [at 2.33 µM]
Cc1nn(-c2ccc(N3CCCCC3)nn2)c(C)c1CCC(=O)NCc1ccc(F)cc1 0.738%
CC(=O)c1ccc(NC(=O)Nc2ccc([N+](=O)[O-])cc2C)cc1 15.9%
O=C(Nc1cc(C(F)(F)F)ccc1Cl)c1ccc2c(c1)CCN2S(=O)(=O)c1ccccc1 4.92%
COC(=O)c1cc(NC(=O)c2cnc(SC)nc2-c2ccccc2)cc(C(=O)OC)c1 -6.31%
CC(C)c1ccc(N(C(=O)c2ccco2)C(C(=O)NC2CCCC2)c2cccnc2)cc1 (centres undefined) 20.6% [at 102 µM]
CCCOc1ccc(NC(=O)CC2C(=O)N(C)C(=S)N2Cc2ccc3c(c2)OCO3)cc1 (centres undefined) -3.34%
Cc1cc(C)cc(NC(=O)c2cnc3sc(N4CCCC4)nn3c2=O)c1 4.91%
COc1ccc(C2=NOC(Cn3nc(C(=O)NCc4ccc5c(c4)OCO5)cc3-c3ccccc3)C2)cc1 (centres undefined) 1.74% [at 2.33 µM]
O=C(CCOc1ccccc1)N(Cc1cccnc1)c1nc2ccc(Cl)cc2s1 -3.53%
CC(C)Nc1nnc(SCC(=O)/C=C2\N(C)c3ccccc3C2(C)C)s1 -11.2%
O=C(NCC(=O)N1CCCCCCC1)c1ccccc1Cl 8.52% [at 12.7 µM]
COc1ccc(-c2nc3ccccc3n2CCC(C)C)cc1OC -2.19% [at 102 µM]
N#Cc1ccc(C2=CC(=O)C[C@H](c3ccc(Cl)cc3)C2)cc1 -28.8% [at 0.501 µM]
CCOC(=O)C1CCN(c2ccc(C(=O)O)cc2[N+](=O)[O-])CC1 -4.88%
COc1ccc(NC(=O)CCC(=O)Nc2nnc(C3CCCCC3)s2)cc1 -0.257% [at 102 µM]
O=C(NCCc1ccccc1)C(=O)NCC(c1ccco1)S(=O)(=O)c1ccccc1 (centres undefined) -6.5%
c1nnc2c3c4c(sc3ncn12)CCC4 -3.04%
CCOCCCNc1nc(-c2ccccc2)nc2ccccc12 14.1% [at 102 µM]
O=C(c1cc(-c2ccc(Cl)s2)nc2ccccc12)N1CCOCC1 17% [at 12.7 µM]
CC(C)(C)OC(=O)NCCCCCNC(=O)c1nc[nH]c1C(=O)NCc1ccccc1 24.5% [at 2.33 µM]
COc1ccc(N=Nc2ccc(O)c(P(=O)(c3ccccc3)c3ccccc3)c2)cc1 4.01% [at 102 µM]
COc1ccc(Cn2cc(C(=O)c3ccc(C)cc3)c(=O)c3cc(OC)c(OC)cc32)cc1 -4.14%
CN1C(=O)C[C@H](c2ccccc2)C1=O -19.1% [at 12.7 µM]
Cc1ccc2cccc(NC(=O)C(C)Oc3ccc(C)c(C)c3)c2n1 (centres undefined) 0.0636%
COc1ccc(C2C(=O)N(C3CCCCCC3)CC(=O)N2CCc2ccc(Cl)cc2)cc1OC (centres undefined) -9.54%
Fc1ccc(CN2CCc3nc(Nc4ccccc4)ncc3C2)cc1F -40.7%
CC(=O)c1c(C)[nH]c(C(=O)OCC(=O)Nc2c(C)cccc2C)c1C -11.6% [at 12.7 µM]
O=C(Cn1ncn2nc(-c3cccs3)cc2c1=O)NCc1cccc(Br)c1 -32.8%
CCC(=O)Nc1ccc2nc(C)n(Cc3ccccc3Cl)c(=O)c2c1 6.34%
COc1ccc(S(=O)(=O)N2CCCC2CNC(=O)C(=O)NC2CC2)cc1 (centres undefined) 4.18% [at 0.501 µM]
Cc1cc2oc(=O)cc(CN3CCN(Cc4ccccc4)CC3)c2cc1C 8.68% [at 102 µM]
COCCn1c(C)cc(C(=O)CSc2nnc(C3CC3)n2C2CC2)c1C -12.5% [at 12.7 µM]
COc1ccc(-c2cc(C(=O)NCc3cc(OC)c(OC)c(OC)c3)[nH]n2)cc1 -1.39%
CC1=C(C(=O)N2CCN(c3cccc(C(F)(F)F)c3)CC2)C2(CCCCC2)OC1=O -38.2%
Cc1cc(NC(=O)c2cccc(Cl)c2)ccc1-c1cc2ccccc2oc1=O -4.3%
CCOc1ccc(NC(=O)CN(C)C(=O)Cc2sc(C)nc2-c2ccc(F)cc2)cc1OCC -29.9%
Cc1ccc(-c2nc(-c3ccncc3)no2)c(C)c1 64.3% [at 102 µM]
Cc1ccc(C(=O)N/C(=C\c2cn(S(=O)(=O)N(C)C)c3ccccc23)C(=O)N2CCCC2)cc1 14.9% [at 102 µM]
COCCNC(=O)c1ccc2nc(Cc3ccc(OC)c(OC)c3)oc2c1 42.5% [at 102 µM]
Cc1cc(=O)c2cc(C(=O)Nc3cccc(C)c3C)ccc2[nH]1 -8.29%
CCc1ccccc1N1C(=O)C2C3CC(=O)C(c4ccccc43)C2C1=O (centres undefined) 19.2% [at 102 µM]
CCOc1ccccc1N1CCN(C(=S)Nc2ccc(S(N)(=O)=O)cc2)CC1 4.71%
CN(C)CC(C)(C)CNC(=O)c1cc(Br)cc(Br)c1O -26.2% [at 102 µM]
O=C(CNC(c1ccccc1)c1ccccc1)Nc1ccc(F)cc1 14%
Cc1cccc(CSc2nc3ccncc3n2CC(=O)N(C)C2CCCCC2)c1 -1.35%
CCc1nnc2c3ccccc3nc(N3CCN(c4ccc(C)cc4C)CC3)n12 -5.99%
COc1ccc(OCC(=O)N2CCN(C(=O)COc3ccccc3)CC2)cc1 21%
O=C(CCNC(=O)c1ccccc1Cl)NCc1ccco1 4% [at 12.7 µM]
O=C(Nc1cc2c3c(c1)CC(=O)N3CCC2)c1ccccc1F -28.2% [at 102 µM]
N#CC1=C(N)N(c2ccccc2)C2=C(C(=O)CCC2)C1c1ccccc1 (centres undefined) -1.58%
CCOc1cc(/C=C2\SC(N3CCCC(C)C3)=NC2=O)ccc1O (centres undefined) 8.33% [at 102 µM]
CC(C)(C)OC(=O)N1CCC(c2c(C(=O)NCCc3ccsc3)cnn2-c2ccc(F)cc2F)CC1 -1.68%
Cc1ccc(NC(=O)c2cccc(S(=O)(=O)N3CCCc4ccccc43)c2)nc1 17.3%
CCn1cc(C(=O)NCCc2ccccc2)c(=O)c2cc(S(=O)(=O)N3CCCCCC3)ccc21 -10.9%
COc1ccccc1/C=N/N1CCN(Cc2ccccc2Cl)CC1 7.68% [at 0.501 µM]
Cc1cccc(C(C)C)c1NC(=O)COC(=O)C1CC(=O)N(Cc2ccccc2)C1 (centres undefined) 7.15% [at 0.501 µM]
Cc1cccc(C)c1NC(=O)CNC(=O)c1ccc2c(c1)OCCO2 -11.7%
Cc1ccc(-n2ncc3c(N4CCC(C(N)=O)CC4)ncnc32)cc1 -5.29%

Potency, active:
O=C(NC(=S)Nc1ccc(Cl)c(C(=O)O)c1)c1cncc(Br)c1 44.7 µM
CCc1ccc(/C=C2\SC(N3CCOCC3)=NC2=O)cc1 50.1 µM
O=C(O)c1ccccc1NC(=S)NC(NC(=O)c1ccccc1[N+](=O)[O-])C(Cl)(Cl)Cl (centres undefined) 12.6 µM
Cc1nc2cc(C(F)(F)F)ccc2n1CCNc1nc(-c2cc(Cl)c(N)c(Cl)c2)cs1 39.8 µM
COc1ccc(Nc2nc(-c3ccccc3)cs2)cc1 12.6 µM
N#C/C(=C/c1ccc(N2CCOCC2)o1)C(=O)N1CCOCC1 7.94 µM
Cc1cccc(NC(=O)c2cccc(C(=O)Nc3cccc(C)c3C)n2)c1C 50.1 µM
OC(CNCCc1ccc(Cl)cc1Cl)COc1ccccc1 (centres undefined) 25.1 µM
Cc1cc(/C=C2/SC(=O)N(CC(=O)N3CCCC3)C2=O)c(C)n1C 50.1 µM
CCOC(=O)C(Sc1ncc(C#N)c(N)n1)C(C)C (centres undefined) 39.8 µM
Cc1coc2c(O)cc3c(c12)OC1(N2CCCCC2)C(=O)NCCCC31 (centres undefined) 7.94 µM
COc1ccc(CCn2nnnc2C(c2ccccc2)N2CCN(C)CC2)cc1OC (centres undefined) 70.8 µM
CCOC(=O)c1ccc(NC(=O)c2c(NCc3cccc(OC)c3)sc3c2CCC3)cc1 7.94 µM
O=C1C(c2[nH]c3ccccc3c2O)=Nc2ccccc21 5.01 µM
COc1cccc(NC(=O)C(Sc2nc3ccccc3c(=O)n2CC(C)C)c2ccccc2)c1 (centres undefined) 79.4 µM
COc1ccc(C(=O)Nc2nncs2)c(OC)c1 39.8 µM
CCCN(CCC)CCNC(=O)c1ccc2c(c1)NC(=O)C(CS(=O)(=O)Cc1cccc(Br)c1)N2 (centres undefined) 25.1 µM
COc1ccc(OC)c(-n2c(-c3ccn[nH]3)n[nH]c2=S)c1 14.1 µM
CC1(C(=O)NCCc2c[nH]c3ccccc23)C=CC2(CCCCC2)N1C(=O)c1ccccc1 (centres undefined) 79.4 µM
